Test results as given in PubChem BioAssay (NCATS).
Where “and” joins values, the source holds several entries; their conditions need not be identical. Identical values can stand only once. Results filed as inconclusive are left out. For part of these data: Entries with a potency or affinity are not part of this list. Calls of active or inactive are those of the source. Unless noted, no rule for the calls is given here.

Experiments:
[1] = target: T1, Hexokinase-4 (Homo sapiens) + Glucokinase regulatory protein (Homo sapiens) (UniProt P35557+Q14397); assay: qHTS assay for inhibitors of recombinant human GCK-GKRP interaction: Diaphorase-coupled assay (AID 743205; active = well fitted curve in the direction sought with a large enough effect; an effect the other way counts as inactive or inconclusive)
How it was run: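 Signal derives from resorufin generated by diaphorase, linked to GCK turnover of glucose (5 mM) and ATP (0.4 mM). Enzyme complex was added after a 20-minute compound preincubation and monitored for 30 minutes.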

[2] = target: T1, Hexokinase-4 (Homo sapiens) + Glucokinase regulatory protein (Homo sapiens); assay: qHTS assay for inhibitors of recombinant human GCK-GKRP interaction: ADP-Glo assay (AID 743206; active = well fitted curve in the direction sought with a large enough effect; an effect the other way counts as inactive or inconclusive;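 also: plate controls were DMSO plus enzyme for no effect and no enzyme for full effect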)
How it was run: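 Pin-transferred compounds meet a 15 nM GST-GCK/15 nM FLAG-GKRP/2 uM S6P mix (dispense concentrations). ATP is then added to 0.4 mM final with 5 mM glucose, and the reaction runs 60 min at room temperature. ADP is quantified luminescently.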

[3] = target: T1, Hexokinase-4 (Homo sapiens) + Glucokinase regulatory protein (Homo sapiens); assay: qHTS assay for inhibitors of recombinant human GCK-GKRP interaction: HTRF assay (AID 743207; active = well fitted curve in the direction sought with a large enough effect; an effect the other way counts as inactive or inconclusive;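 also: 0% = DMSO with GCK present and -100% = DMSO wells lacking GCK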)
How it was run: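 Titration screening format: recombinant GST-GCK and FLAG-GKRP at 5 nM, S6P at 2 uM, labelled anti-tag antibodies, 60 min at RT, dual-wavelength HTRF readout.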

[4] = qHTS Assay for Identifying Gametocytocidal Compounds (AID 743244; active = well fitted curve in the direction sought with a large enough effect; an effect the other way counts as inactive or inconclusive;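 also: % is scaled to controls: 0 for no effect and ±100 for the full control effect; actives lower the fluorescent signal which means gametocytes are killed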); details: P. falciparum 3D7 stage III-V gametocytes, alamarBlue, 72 h; max response: stronger effect = lower value
How it was run: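 Using 20,000 stage III–V 3D7 gametocytes per well, compounds were incubated 72 h under 37 °C/5% CO2. Viability was then assessed by 24 h alamarBlue reduction, measured fluorometrically at 525/598 nm.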

[5] = Ebola virus entry assay, green fluorescence channel
[6] = Ebola virus entry assay, ratio channel
[7] = Ebola virus entry assay, green channel fluorescence
[8] = qHTS assay for cell viability of HEK293 cells (AID 743288; active = well fitted curve in the direction sought with a large enough effect; an effect the other way counts as inactive or inconclusive; also: % is scaled to controls: 0 for no effect and ±100 for the full control effect; nearly all actives have a fitted effect of over 50% in size); details: ATP luminescence (CellTiter-Glo), 18 h, stronger effect = lower value
How it was run: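 HEK293, 18 h, 37 C, ATP luminescence. Cells at 2,000/well were allowed at least 5 h to settle before dosing; CellTiter-Glo developed 30 min at RT.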

[9] = qHTS assay for cell viability of the p53RE-bla HCT-116 cell line (AID 743292; active = well fitted curve in the direction sought with a large enough effect; an effect the other way counts as inactive or inconclusive; also: nearly all actives have a fitted effect of over 55% in size; also: potency is read from the fitted curve at half-maximal effect)
How it was run: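 Quantitative high-throughput format: compounds in DMSO were pinned onto p53RE-bla HCT-116 cells (4,000/well) and incubated 16 h at 37 C. Total intracellular ATP, read by CellTiter-Glo luminescence, reflects viable cell number.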

[10] = qHTS profiling of the MIPE4 collection as inhibitors of Plasmodium falciparum (3D7) proliferation (AID 743344);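 also: scaled between DMSO vehicle wells and 0.29 µM artemisinin as full inhibition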; details: P. falciparum 3D7 in erythrocytes, SYBR Green DNA fluorescence, 72 h; at 28.5 µM (top of the series) unless noted
How it was run: (§1)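 Parasite DNA was quantified by SYBR Green I fluorescence (ex 485, em 535 nm) after overnight lysis in saponin/Triton buffer at room temperature. Cultures at 0.3% parasitemia and 2.5% hematocrit were first exposed to compound for 72 h at 37 C; signals were normalised to artemisinin (0.29 uM) and vehicle wells.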

[11] = qHTS profiling of the MIPE4 collection as inhibitors of Plasmodium falciparum (DD2) proliferation (AID 743345); details: P. falciparum Dd2 in erythrocytes, SYBR Green DNA, 72 h; at 28.5 µM (top of the series) unless noted
How it was run: as §1

[12] = qHTS profiling of the MIPE4 collection as inhibitors of Plasmodium falciparum (DD2) proliferation (Rep 2) (AID 743346); details: P. falciparum Dd2 in erythrocytes, SYBR Green DNA, 72 h; at 28.5 µM (top of the series) unless noted
How it was run: as §1

[13] = qHTS profiling of the MIPE4 collection as inhibitors of Plasmodium falciparum (HB3) proliferation (AID 743347);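 also: plate controls were DMSO vehicle wells for no effect and artemisinin wells for full effect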; details: P. falciparum HB3 in erythrocytes, SYBR Green DNA, 72 h; at 28.5 µM (top of the series) unless noted
How it was run: as §1
For efficacy in this document: 0% is about no effect.

T1 sequence (P35557 whole entry, looked up): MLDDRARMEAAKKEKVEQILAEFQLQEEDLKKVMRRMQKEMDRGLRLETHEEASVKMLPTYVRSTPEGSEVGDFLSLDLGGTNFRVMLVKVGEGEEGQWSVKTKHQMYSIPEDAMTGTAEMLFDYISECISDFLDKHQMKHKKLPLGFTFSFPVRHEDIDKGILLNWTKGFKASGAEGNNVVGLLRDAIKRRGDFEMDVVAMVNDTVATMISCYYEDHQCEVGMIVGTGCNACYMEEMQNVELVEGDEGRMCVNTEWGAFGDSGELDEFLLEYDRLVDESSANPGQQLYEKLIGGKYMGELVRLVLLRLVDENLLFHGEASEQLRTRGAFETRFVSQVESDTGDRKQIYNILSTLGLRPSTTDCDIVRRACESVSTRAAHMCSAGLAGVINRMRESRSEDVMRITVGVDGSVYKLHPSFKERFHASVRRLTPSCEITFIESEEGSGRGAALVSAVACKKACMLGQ
T1 sequence (Q14397 whole entry, looked up): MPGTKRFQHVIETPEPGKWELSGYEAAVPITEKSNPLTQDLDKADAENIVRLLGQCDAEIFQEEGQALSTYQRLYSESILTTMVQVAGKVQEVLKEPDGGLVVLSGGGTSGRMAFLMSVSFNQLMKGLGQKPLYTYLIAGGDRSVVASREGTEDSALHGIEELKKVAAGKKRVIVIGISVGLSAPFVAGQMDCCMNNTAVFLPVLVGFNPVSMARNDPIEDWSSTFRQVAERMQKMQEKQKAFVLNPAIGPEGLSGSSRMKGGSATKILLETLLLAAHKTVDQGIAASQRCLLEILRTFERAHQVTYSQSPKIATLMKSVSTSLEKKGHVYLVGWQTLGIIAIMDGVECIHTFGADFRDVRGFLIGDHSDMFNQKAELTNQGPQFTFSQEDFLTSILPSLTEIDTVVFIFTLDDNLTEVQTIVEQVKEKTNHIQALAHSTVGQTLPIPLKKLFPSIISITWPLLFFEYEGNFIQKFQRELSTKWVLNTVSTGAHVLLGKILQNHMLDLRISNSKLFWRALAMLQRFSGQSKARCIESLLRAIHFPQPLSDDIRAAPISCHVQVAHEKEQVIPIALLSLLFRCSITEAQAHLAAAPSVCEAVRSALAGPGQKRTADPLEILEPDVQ

CCCCC/C=C\C/C=C\C/C=C\C/C=C\CCCC(=O)NCC(=O)O
inactive: outcome [1] | outcome [2] | outcome [3] | max response [4] -2.03% and 7.82% | efficacy [5] -13.8% | outcome [6] | outcome [7]

CCC1(CC)C(=O)C=CNC1=O
inactive: max response [4] -13.9% | efficacy [5] -31% | outcome [6] | outcome [7]

O=C(NC(Cc1cc(=O)[nH]c2ccccc12)C(=O)O)c1ccc(Cl)cc1 (stereo not drawn)
inactive: efficacy [5] -33.1% | outcome [6] | outcome [7]

CCCCC(=O)OCC(=O)[C@H]1[C@H](C)C[C@H]2[C@@H]3C[C@H](F)C4=CC(=O)C=C[C@]4(C)[C@@]3(F)[C@@H](O)C[C@@]21C
inactive: efficacy [5] 21.9% | outcome [6] | outcome [7]

CCc1cc2c(s1)-n1c(C)nnc1CN=C2c1ccccc1Cl
inactive: max response [4] 2.24% | efficacy [5] 22% | outcome [6] | outcome [7]

Clc1ccc(C(c2ccc(Cl)cc2)C(Cl)(Cl)Cl)cc1
active: Potency [9] 50.1 µM
inactive: max response [4] 0.742% | max response [8] -17.1% | efficacy [5] 25.5% | outcome [6] | outcome [7]

Oc1ccccc1C=NCc1ccccc1
inactive: efficacy [5] -16.4% | outcome [7]

CCC(C)(C)c1ccc(O)cc1
inactive: max response [8] 6.76% and -11.5% | Potency [9] | efficacy [5] 13.1% | outcome [6] | outcome [7]

O=C1c2c(O)cccc2Cc2cccc(O)c21
inactive: efficacy [5] -17.8% | outcome [6] | outcome [7]

C[C@@H]1O[C@@H](OC[C@H]2O[C@@H](Oc3c(-c4ccc(O)c(O)c4)oc4cc(O)cc(O)c4c3=O)[C@H](O)[C@@H](O)[C@@H]2O)[C@H](O)[C@H](O)[C@H]1O
inactive: efficacy [5] 21.1% | outcome [7]

CN1C(=O)NC(=O)C(C)(C2=CCCCC2)C1=O (stereo not drawn)
inactive: max response [4] 8.57% and 23.3% | efficacy [5] 10.3% | outcome [6] | outcome [7]

CCn1cc(C(=O)O)c(=O)c2cnc(N3CCCC3)nc21
inactive: efficacy [5] 11.6% | outcome [6] | outcome [7]

Cc1nc([N+](=O)[O-])cn1-c1ccc([N+](=O)[O-])cc1
inactive: efficacy [5] -13.8% | outcome [6] | outcome [7]

Cc1ccc(C(C)C)cc2c(C)ccc1-2
inactive: efficacy [5] 14% | outcome [6] | outcome [7]

CNCC(O)c1ccc(O)c(O)c1 (stereo not drawn)
inactive: efficacy [5] 44.4% | outcome [6] | outcome [7]

CC(C)CCCC(C)NCCC(C)C (stereo not drawn)
inactive: efficacy [5] -17.9% | outcome [6] | outcome [7]

FC1(F)C(F)(F)C(F)(F)C2(F)C(F)(F)C(F)(F)C(F)(F)C(F)(F)C2(F)C1(F)F (stereo not drawn)
inactive: efficacy [5] -14% | outcome [6] | outcome [7]

Cc1ncc(CO)c(CO)c1O
inactive: efficacy [5] -13.2% | outcome [6] | outcome [7]

NNc1ccccc1
inactive: max response [4] -4.92% | efficacy [5] -13.5% | outcome [6] | outcome [7]

C[C@H]1[C@@H]2Cc3ccc(O)cc3[C@@]1(C)CCN2C
inactive: max response [4] 2.87% | efficacy [5] 67.4% | outcome [6]

COc1ccc2c(c1OC)C(=O)O[C@H]2[C@@H]1c2cc3c(cc2CCN1C)OCO3
inactive: outcome [1] | outcome [2] | outcome [3] | max response [4] 10.8% and 14.8% | efficacy [5] 26.4% | outcome [6] | outcome [7]

CC(=O)[C@H]1CC[C@H]2[C@@H]3C=CC4=CC(=O)CC[C@@]4(C)[C@@H]3CC[C@]12C
inactive: efficacy [5] 16% | outcome [6] | outcome [7]

CCN(CC)CCc1c[nH]c2ccccc12
inactive: max response [4] 14.8% | efficacy [5] 21.6% | outcome [6] | outcome [7]

COP(=S)(OC)SCN1C(=O)c2ccccc2C1=O
inactive: max response [4] -4.68% | max response [8] -19.3% | Potency [9] | efficacy [5] -28.1% | outcome [6] | outcome [7]

Nc1ccc([As](=O)(O)O)cc1
inactive: max response [8] -4.94% | Potency [9] | efficacy [5] -24.9% | outcome [6] | outcome [7]

CC(C)=CC1C(C(=O)OCN2C(=O)C3=C(CCCC3)C2=O)C1(C)C (stereo not drawn)
inactive: max response [4] 1.71% | efficacy [5] 28% | outcome [6] | outcome [7]

Cc1ncc(CO)c(C=O)c1O
inactive: efficacy [5] -24.1% | outcome [6] | outcome [7]

CC(C)(C)NC[C@H](O)COc1nsnc1N1CCOCC1
inactive: efficacy [5] 15.5% | outcome [6] | outcome [7]

C[C@]12CC[C@H]3[C@@H](CC[C@@]45O[C@H]4C(O)=C(C#N)C[C@]35C)[C@H]1CC[C@H]2O
inactive: efficacy [5] 26.8% | outcome [6]
55.7%: parasite growth, % of control (lower = inhibition) [12]
70.8%: parasite growth remaining, % of DMSO control (lower = more inhibition) [11]
90.1%: growth, % of control [13]
70.4%: parasite growth, % of DMSO control [10]

CCC1(c2ccc(N)cc2)CCC(=O)NC1=O (stereo not drawn)
inactive: outcome [1] | outcome [2] | outcome [3] | max response [4] 3.2% and 30.1% | efficacy [5] -15.9% | outcome [6] | outcome [7]
103%: parasite growth remaining, % of DMSO control (lower = more inhibition) [11]
101%: growth, % of control [13]
117%: parasite growth, % of control (lower = inhibition) [12]
89%: parasite growth, % of DMSO control [10]
